PvdQ acylase = blocks Pseudomonas aeruginosa PvdQ acylase activity. purified PvdQ acylase, fluorescence plate reader. inhibition, % at 10 µM. hit rate 0.063% among 340,000. AID 488965; in the data active = inhibition above about 30%, passing the limit was not always enough;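 note: 0% = vehicle neutral wells and 100% = reference inhibitor wells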
HTR5A inv ctr = HTR5A inverse agonism, opioid heterodimer counter-screen | HTR5A cell line, luminescence | inhibition, % at 9.3 µM | hit rate 0.083% among 340,000 | P47898; in the data active = inhibition mostly above about 23%, no sharp cut-off; inactive = mostly below about 18%;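 note: 0% = cells with DMSO and 100% = no-cell wells with DMSO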
Target sequence (P47898 whole entry, looked up): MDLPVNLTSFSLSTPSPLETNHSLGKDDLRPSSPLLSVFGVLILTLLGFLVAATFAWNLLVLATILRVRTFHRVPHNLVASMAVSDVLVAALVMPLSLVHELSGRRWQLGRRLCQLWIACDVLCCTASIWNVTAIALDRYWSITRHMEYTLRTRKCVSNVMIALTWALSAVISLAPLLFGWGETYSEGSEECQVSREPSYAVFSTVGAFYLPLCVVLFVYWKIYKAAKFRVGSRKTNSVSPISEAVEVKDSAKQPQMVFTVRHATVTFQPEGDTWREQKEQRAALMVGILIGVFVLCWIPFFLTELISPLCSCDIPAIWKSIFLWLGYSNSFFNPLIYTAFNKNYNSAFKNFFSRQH
HTR5A ag = counter-screen for OPRM1-OPRD1 agonists: human HTR5A agonism; P47898; HTR5A agonist assay, luminescence, cell-based; activation, % at 9.3 µM; hit rate 0.61% among 340,000; in the data active = activation mostly above about 9.5%, no sharp cut-off; inactive = mostly below about 7.6%;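 note: 0% = cells with vehicle only and 100% = reference agonist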
MOR-DOR inv ag = inverse agonists of human mu-delta opioid receptor heterodimerization. cell-based MOR-DOR heterodimer luminescence, inverse agonism. inhibition, % at 9.3 µM. hit rate 0.21% among 340,000. P35372+P41143; in the data active = inhibition above about 22%, passing the limit was not always enough;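 note: 0% = cells with DMSO and 100% = wells without cells with DMSO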
Yeast superoxide = yeast age-related superoxide inhibition as caloric restriction mimetic | S. cerevisiae aged cells, superoxide DHE fluorescence; stronger effect = lower value | AID 2690 | hit rate 0.18% among 330,000 | superoxide response (% of plate mean), % at 10 µM;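 active = superoxide response under a set limit, about three screen SD below normal, cut at about 65% in these data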;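 note: yeast aged for seven days with compound at 30 °C before DHE staining; 100% = average MFI of all compound-treated wells on the plate with controls excluded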
MOR-DOR ag = agonists of human mu-delta opioid receptor heterodimerization | P35372+P41143 | cells, OPRM1-OPRD1 heterodimerization, luminescence | activation, % at 9.3 µM | hit rate 0.3% among 340,000 | AID 504326; in the data active = activation above about 18%;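 note: 0% = vehicle-treated cells and 100% = reference agonist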
Superoxide pick = yeast aging superoxide inhibition, cherry pick confirmation. shares compounds with Yeast superoxide. S. cerevisiae aging, superoxide DHE fluorescence; stronger effect = lower value. superoxide response (% of plate), % at 10 µM. hit rate 1% among 850;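 active = superoxide signal below 65% of the plate average of sample wells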;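 note: cells aged with compound for 7 days at 30 degrees C before staining; 100% equals mean DHE fluorescence of all compound wells on the plate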
DHE fluor count = DHE fluorescence interference, counter-screen artifact. shares compounds with Yeast superoxide. S. cerevisiae BY4741, flow cytometry; stronger effect = lower value. fluorescence response, % at 10 µM. 850 tested, under 10 active;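 active = fluorescence response below 15%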;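 note: percent of the mean fluorescence averaged over all compound wells on the plate; lower means stronger quenching of DHE signal or ROS scavenging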
The depositor's hits bear a star; / = no result given. Rows were chosen to be rich in hits. Some 1.3% of all compounds tested hit in one or more screens of this group.

SMILES	PvdQ acylase	HTR5A inv ctr	HTR5A ag	MOR-DOR inv ag	Yeast superoxide	MOR-DOR ag	Superoxide pick	DHE fluor count
COc1ccc(CC(=O)N(Cc2ccccc2)c2cccc(C)c2)cc1OC	3	-2	1	3	64*	0	98	90
CCNC(=S)NNC(=O)c1csc2c1CCCC2	6	16	-3	20	58*	-4	88	103
O=C(Nc1ccc2c(c1)OCO2)c1cnc2n(c1=O)CCS2	-6	-31	-3	18	107	-3	/	/
CC(=O)Nc1ccc(S(=O)(=O)Nc2nc3nc(-c4ccccc4)cc(-c4ccccc4)n3n2)cc1	-10	-4	1	15	60*	-3	96	94
Cc1ccc(-n2nc3ccc(NC(=O)/C=C/c4ccco4)cc3n2)cc1	-10	-53	13	-7	54*	1	102	95
CN(Cc1ccccc1)C(=O)CCC1CCN(S(=O)(=O)N(C)C)CC1	9	10	0	9	103	-2	/	/
O=C(O)c1cnn(-c2nc(-c3ccc(Br)cc3)cs2)c1C(F)(F)F	-12	3	-1	-2	96	0	/	/
CCOc1ccc(NS(=O)(=O)c2ccc(N)cc2)cc1	3	-23	2	4	101	-1	98	90
CC(=O)O[C@H]1C[C@@H]2CC[C@@H]3[C@H](CC[C@@]4(C)[C@H]3C[C@H]([N+]3(C)CCCCC3)[C@@H]4OC(C)=O)[C@@]2(C)C[C@@H]1[N+]1(C)CCCCC1	7	-4	10	-4	87	1	/	/
CCc1ccc2oc(C(=O)N3CCN(c4ccccc4OC)CC3)cc(=O)c2c1	0	1	0	17	62*	-4	106	95
Cc1ccc(C(=O)SC2=NCCS2)cc1	-20	-19	1	-14	58*	2	101	110
O=C(Nc1ccc2cccnc2c1)c1ccc(Br)cc1	-9	-9	3	-3	100	1	/	/
COc1cccc(/C=N/NC(=O)c2[nH]c(C)c(C(=O)N/N=C/c3cccc(OC)c3O)c2C)c1O	-7	-12	4	3	63*	-1	88	94
O=C(CN1CCN(c2ccccn2)CC1)Nc1ccc(Cl)c(C(F)(F)F)c1	-8	8	6	-3	102	1	95	103
CCOc1ccc(C(=O)N2CCN(c3cccc(C)c3C)CC2)cc1	-3	-1	0	-31	99	6	107	89
CCN(CC(=O)Nc1ccc2c(c1)OCCO2)C(=O)/C=C/c1ccc([N+](=O)[O-])cc1	-7	3	2	13	101	-4	/	/
CCCCN1C(=O)c2cccc3cc(O)cc(c23)C1=O	7	2	0	-22	106	4	/	/
O=C(C1=C(O)C(=O)N(CCN2CCOCC2)C1c1ccc(F)cc1)c1cc2ccccc2o1 (stereo unspecified)	-9	-3	1	10	99	-2	/	/
O=C(/C=C/c1cccs1)NC(=S)NNC(=O)Cc1cccs1	-6	17	-5	20	39*	-4	73	97
Cn1c(=O)c(=O)n(C)c2cc(N3CCCC3)c(NS(=O)(=O)c3ccc(Cl)cc3)cc21	-8	-3	1	-4	91	1	/	/
COc1cc(C)c(S(=O)(=O)N2CCCC2)cc1C(C)C	6	0	0	-9	91	1	92	90
Cc1ccc(S(=O)(=O)N2CCN(C(=O)c3ccc(Br)o3)CC2)c(C)c1	-6	-26	9	10	113	-2	/	/
CCOc1cccc(-c2nnc(SCC(=O)Nc3cccc(OC)c3)n2N)c1	-12	-1	0	2	/	0	104	100
Cc1ccccc1Cn1cc(NC(=O)c2noc3c2CC(C(C)(C)C)CC3)cn1 (stereo unspecified)	7	3	-1	-2	65*	0	121	99
N#CC1=C2N=C(N)c3c(sc4c3CCCCC4)N2C2=C(C(=O)CCC2)C1c1ccccc1 (stereo unspecified)	-9	12	1	6	103	-1	/	/
SMILES	PvdQ acylase	HTR5A inv ctr	HTR5A ag	MOR-DOR inv ag	Yeast superoxide	MOR-DOR ag	Superoxide pick	DHE fluor count
COc1ccc(C)cc1-n1nnnc1SCC(=O)NC1CC1	2	-9	-3	14	102	-4	/	/
Cc1ccc(C)c(-n2c(-c3ccc(Br)cc3)csc2=NC(=O)c2ccccc2F)c1	-4	10	-3	-5	53*	1	106	90
Cc1ccccc1OCC(=O)NCCCNC(=O)c1ccccn1	-4	-2	1	-5	100	1	/	/
O=C(Nc1nnc(-c2ccc(F)cc2)o1)c1ccc(S(=O)(=O)N2CCOCC2)cc1	11	2	0	8	98	-1	105	112
Cc1ccc(-c2nnc(Nc3ccc(OCC(N)=O)cc3)c3ccccc23)cc1S(N)(=O)=O	3	7	-2	13	104	-3	104	97
CN(C(=O)Nc1cccc(C(F)(F)F)c1)C1CCCCC1	-15	-5	1	6	54*	-1	91	103
CCn1c(SCC(=O)N2CCN(S(=O)(=O)c3ccccc3)CC2)nnc1-c1cccs1	-15	-20	8	4	63*	-1	101	92
COc1cccc(S(=O)(=O)NCc2ccc(C(=O)Nc3ccc(Cl)cc3)cc2)c1	-8	25	1	-39	96	8	/	/
COc1ccc(-c2nnc(NC(=O)c3ccc(S(=O)(=O)N(C)CC4CCCO4)cc3)o2)c(OC)c1 (stereo unspecified)	-10	-9	2	9	100	-2	94	97
CCOc1cccc(C2c3c(oc4ccccc4c3=O)C(=O)N2c2ccccn2)c1 (stereo unspecified)	/	/	/	/	94	/	/	/
COc1cc(/C=N/NC(=O)c2nc(-c3ccccc3)n(-c3ccccc3)n2)ccc1O	-8	11	-1	6	89	-1	/	/
COc1ccc(CCN2C(=O)CSC2=Nc2ccc(C)cc2C)cc1OC	13	-11	6	3	106	-1	/	/
CCN(CC(=O)NCc1ccccn1)S(=O)(=O)c1cc(Cl)ccc1Cl	-15	1	-1	4	95	-1	/	/
Cn1c(=O)c2c(ncn2CC(=O)N/N=C/c2c[nH]c3ccccc23)n(C)c1=O	/	/	/	/	117	/	/	/
COc1cc(/C=C2\CC(C(C)(C)C)C/C(=C\c3cc(OC)c(OC)c(OC)c3)C2=O)cc(OC)c1OC (stereo unspecified)	3	-6	2	5	57*	-1	95	91
NS(=O)(=O)c1ccc(CNC(=O)CNC(=O)c2ccc(Br)o2)cc1	-12	-32	3	0	100	0	/	/
C=CCn1c(SCC(=O)Nc2cc(NC(C)=O)ccc2OC)nnc1-c1cccnc1	11	-8	3	18	105	-4	94	94
CCn1c(C)nnc1SCC(=O)Nc1ccc(C(C)=O)cc1	-12	-15	4	6	59*	-1	91	98
Cc1ccc(Cl)cc1N(CC(=O)NCc1ccccc1)S(C)(=O)=O	-7	9	-3	2	95	0	/	/
CCOC(=O)CSc1nnc(-c2ccccc2)o1	-3	11	-3	13	99	-2	114	125

Screens as filed in PubChem BioAssay.
